A selection: hits, their analogues and other compounds. The true share with any hit is near 12%.
PLK1 PBD block: PLK1 (human) polo-box domain binding inhibition; 360,000 compounds, 2.8% hits; Plk1 PBD binding of FITC phosphopeptide, fluorescence polarization; Potency, µM, most hits filed as inhibitors; P53350; further: series mostly up to about 57 µM; nearly all actives have a fitted effect of over 65% in size
HP1b chromo inh: inhibitors of HP1-beta chromodomain binding to methylated histone tails | AlphaScreen HP1-beta / biotin-H3K9me3 peptide binding | P83916 | Potency, µM (highest dose often 114 µM), hits mostly inhibitors | 390,000 compounds, 0.56% hits | AID 540317; further: nearly all actives have a fitted effect of over 70% in size
Target sequence (P83916 whole entry, looked up): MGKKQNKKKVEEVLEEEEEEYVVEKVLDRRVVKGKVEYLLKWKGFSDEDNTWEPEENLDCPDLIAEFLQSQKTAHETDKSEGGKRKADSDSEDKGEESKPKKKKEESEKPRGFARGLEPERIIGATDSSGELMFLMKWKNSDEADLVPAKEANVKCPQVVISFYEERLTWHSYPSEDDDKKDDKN
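AlphaScreen: HP1-beta (50 nM) preformed 30 min with biotin-H3(1-18)K9me3 peptide (50 nM) in PBS pH 7.4, 0.01% Tween-20. Compound added for 30 min at RT, then streptavidin donor/nickel chelate acceptor beads (10 ug/mL) for 30 min.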
G9a inh: inhibitors of human histone lysine methyltransferase G9a. Q96KQ7. Potency, µM (series often up to 102 µM), actives largely listed as inhibitors. G9a H3K9 monomethylation, AlphaScreen, 2 h. 350,000 compounds, 8.8% hits; further: nearly all actives have a fitted effect of over 75% in size
Target sequence (Q96KQ7 913-1193 limits assumed): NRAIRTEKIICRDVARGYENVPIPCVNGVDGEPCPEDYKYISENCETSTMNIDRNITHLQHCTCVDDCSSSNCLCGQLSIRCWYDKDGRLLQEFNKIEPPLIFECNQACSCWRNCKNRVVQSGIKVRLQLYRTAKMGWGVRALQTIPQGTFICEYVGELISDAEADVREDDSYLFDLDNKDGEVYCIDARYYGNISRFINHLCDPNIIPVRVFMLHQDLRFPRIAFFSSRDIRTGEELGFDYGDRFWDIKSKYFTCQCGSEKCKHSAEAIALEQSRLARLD
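Step 1: enzyme (final 20 nM) with compound, 15 min RT. Step 2: substrate peptide 500 nM and SAM 20 uM, 2 h RT. Step 3: anti-H3K9me1 antibody and AlphaScreen beads, 10 min, then plate read.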
BAZ2B block: blocks human BAZ2B; AlphaScreen BAZ2B-H3K14Ac peptide displacement; Potency, µM (series often up to 114 µM), usual class: inhibitors; 360,000 compounds, 4.4% hits; further: nearly all actives have a fitted effect of over 60% in size
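AlphaScreen luminescence quantifies BAZ2B engagement of H3K14Ac peptide; the protein and biotinylated peptide are both at 50 nM final, buffer PBS pH 7.4 with 0.01% Tween-20, all steps at room temperature.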
JMJD2A Tudor: inhibitors of human JMJD2A Tudor domain; AlphaScreen JMJD2A-Tudor / H3K4me3 peptide binding; AID 504339; 390,000 compounds, 4.4% hits; Potency, µM (titrated, usually from 114 µM), actives largely listed as inhibitors; further: nearly all actives have a fitted effect of over 50% in size
PI5P4K alpha inh: inhibitors of human PI5P4K alpha | 330,000 compounds, 1.2% hits | max response, % | PI5P4Kalpha enzyme, ADP-Glo luminescence, 60 min; hits give low values; active means max response of -50% or lower; inconclusive means between -30% and -50%; inactive means -30% or higher; further: value at the top dose of about 77 µM
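Human PI5P4Kalpha with substrate in 0.038 M HEPES pH 7.4, 0.28 mM EGTA, 0.1% CHAPS, 5% DMSO; reaction started with 5 microM ATP (final), 60 min at room temperature. ADP formed read by ADP-Glo luminescence.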
Of the large screens only hits and unclear results are named; the others gave an inactive call. Unless noted, the call rests on the fitted dose curve; in most records, active means well fitted curve in the direction sought with a large enough effect; inconclusive means small, poorly fitted or top-dose-only effect, or another doubt; inactive means no such curve, though single readings can be large; an effect the other way counts as inactive or inconclusive.

CCCCC1(C)OC(=O)C(=Cc2ccc(SC)cc2)C(=O)O1 (configuration not stated)	PLK1 PBD block 2.4µM
CC(O)CCC(=O)NNC(=S)Nc1ccccc1 (configuration not stated)	none
CN(CC(=O)Nc1c(Cl)cccc1Cl)C(=O)C1CC(=O)N(Cc2ccccc2)C1 (configuration not stated)	G9a inh inconclusive, BAZ2B block inconclusive
CCC(=O)N1CCc2cc(S(=O)(=O)CCC(=O)Nc3ccc(CC)cc3)ccc21	G9a inh inconclusive
Cc1cc(NC(=O)CN2C(=O)NC3(CCCCC3)C2=O)ccc1N1CCCC1	G9a inh 8.91µM
COc1ccc(OC)c(NC(=O)CSc2n[nH]c(-c3ccccc3Cl)n2)c1	none (no result: PLK1 PBD block, PI5P4K alpha inh)
CCCCN(CC)S(=O)(=O)c1ccc(C(=O)N(CCCN(C)C)c2nc3cc(C)cc(C)c3s2)cc1	G9a inh 44.7µM, BAZ2B block inconclusive, JMJD2A Tudor inconclusive
CCN1CCN(C(=O)CN2C(=O)COc3ccc(C)cc32)CC1	none
CCOC(=O)c1c(-c2ccccc2)csc1NC(=O)c1cc(-c2ccc(Cl)cc2)on1	G9a inh 18µM (no result: PLK1 PBD block, PI5P4K alpha inh)
CCCN(CC1CCCO1)C(=O)CCc1nnc(CCc2ccc(OC)cc2)o1 (configuration not stated)	PLK1 PBD block 13µM, JMJD2A Tudor inconclusive
O=C1[C@@H]2[C@@H](CN3CN(c4ccccc4)N=C(c4ccccc4)[C@@]23c2ccccc2)C(=O)N1c1ccccc1	HP1b chromo inh inconclusive, JMJD2A Tudor 89µM (no result: G9a inh, BAZ2B block)
COc1ccc(/C=C2/CCCC(C(=O)C(F)(F)F)=C2O)cc1OC	none (no result: G9a inh)
CN(C)c1ccc(CNC(=O)C2CCN(S(=O)(=O)c3ccc4c(c3)CCCC(=O)N4)CC2)cc1	G9a inh 44.7µM, BAZ2B block inconclusive, JMJD2A Tudor inconclusive
S=c1[nH]nc(Cn2cnc3ccccc32)n1-c1ccccc1Cl	JMJD2A Tudor 50.1µM (no result: G9a inh)
Cc1cc(C)c2c(CC(=O)N(Cc3ccccc3)C3CCS(=O)(=O)C3)coc2c1 (configuration not stated)	none (no result: PLK1 PBD block, PI5P4K alpha inh)
CCNc1ccc(-c2nc(-c3ccco3)no2)cc1[N+](=O)[O-]	none (no result: PLK1 PBD block, PI5P4K alpha inh)
CCOC(=O)c1ccc(N(CC(=O)NC2CCCCC2)C(=O)CNC(=O)c2ccco2)cc1	none
CCOC(=O)c1c(-c2ccc(C)o2)csc1NC(=O)CN1CCCCC1	G9a inh 40µM, BAZ2B block inconclusive
Oc1ccc(NC(=S)Nc2ccc(F)cc2)cc1	none
CCN1CCN(c2ccc(S(=O)(=O)N3CCOCC3)cc2NC(=O)c2ccc(C)c(C)c2)CC1	none
Cc1ccc(NCC(=O)Nc2cccc(S(=O)(=O)N(C)C)c2)cc1S(=O)(=O)N1CCCCCC1	G9a inh inconclusive
O=C(OCC(=O)N1CCC(c2ccccc2)=N1)c1ccc(Cl)s1	none (no result: G9a inh, BAZ2B block)
O=C1CC(c2ccco2)Sc2ccccc2N1 (configuration not stated)	G9a inh 40µM
Cc1ccc2c(c1)c(C1=NC(=S)NC1=O)c(O)n2C	G9a inh 39.8µM
O=C(Nc1cc(S(=O)(=O)N2CCOCC2)ccc1N1CCOCC1)c1cccc(S(=O)(=O)N2CCCCC2)c1	PLK1 PBD block inconclusive
S=c1[nH]nc(-c2ccncc2)n1/N=C/c1cn(-c2ccccc2)nc1-c1ccccc1	G9a inh inconclusive, PI5P4K alpha inh -58
Cc1ccc(OCCCCN(C)Cc2ccccc2)c(Br)c1	HP1b chromo inh inconclusive, G9a inh 11µM, JMJD2A Tudor inconclusive
Cc1ccc(S(=O)(=O)Nc2cc3c(C(=O)OCc4ccccc4)c(C)oc3c3ccccc23)c(C)c1	G9a inh inconclusive (no result: PLK1 PBD block, PI5P4K alpha inh)
O=C(NCc1ccccc1)c1cccc(NC(=O)c2ccco2)c1	none
COc1ccc(N2C(=O)C3C(C2=O)C(C(=O)c2ccc(Cl)cc2)N2CCCC32)cc1 (configuration not stated)	HP1b chromo inh inconclusive, G9a inh inconclusive, BAZ2B block inconclusive, JMJD2A Tudor inconclusive
CCCCCOc1ccc(C(=O)CCC(=O)N2CCCC2)cc1	none
COc1ccc(-c2cc(-c3cc(OC)ccc3O)[nH]n2)cc1	PLK1 PBD block 6.7µM, HP1b chromo inh inconclusive, BAZ2B block inconclusive, JMJD2A Tudor 28µM
COC1=C/C(=C/c2c(N)n3c(nc2=O)sc2cc(S(C)(=O)=O)ccc23)C=CC1=O	JMJD2A Tudor inconclusive, PI5P4K alpha inh -76

Compound activity from PubChem BioAssay.
